# ± gives the standard deviation of the averaged measurements.
# Test system: Caenorhabditis elegans N2
# Assay: egg-laying rate relative to DMSO control (serotonin + nicotine background) (fraction of control); higher = more egg-laying
# Conditions: background: 12.3 mM serotonin + 7.7 mM nicotine; 60 µM; 1 h
# Protocol: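 About 20 young-adult wild-type C. elegans (N2) per well in 96-well plates were exposed to 60 uM compound for 1 h at room temperature, either in M9 buffer (to find stimulators) or in 12.3 mM serotonin + 7.7 mM nicotine (NS, to find inhibitors). Eggs per worm per hour were counted by automated imaging and normalised to the mean of proximal DMSO control wells. Values average the primary screen and two retests of the worm-active (wactive) Egl modulators.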
row,Compound,egg-laying rate
1,CCOc1ccc(/C=C/[N+](=O)[O-])cc1 [wact-385],0.313 ± 0.11

# Reference: the supplement of paper PMC9402605
